Screening results deposited in PubChem by several laboratories.
PfHsp40 yeast – restores yeast growth despite PfHsp40 toxicity. 0.68% of 340,000 active. growth rescue, % at 12.5 µM. S. cerevisiae expressing PfHsp40, growth rescue, ATP luminescence; in the data active means growth rescue above about 28%, passing the limit was not always enough; inconclusive means no clear call, values can overlap the other calls;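 further: yeast W303a lacking pdr1 and pdr3 grown in galactose medium; growth measured after three days at 30 °C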
BoNT-F LC inh – BoNT F light chain protease inhibition. inhibition, % at 10 µM. AID 588497. 0.22% of 360,000 active. Multiplex microsphere protease cleavage assay, flow cytometry; in the data active means inhibition above about 35%, passing the limit was not always enough; inconclusive means no clear call, values can overlap the other calls
BoNT-A LC inh2 – BoNT A light chain protease inhibition. multiplex microsphere protease substrate cleavage, flow cytometry. inhibition, % at 10 µM. 0.17% of 360,000 active. AID 588499
MazEF act – activators of E. coli MazEF toxin-antitoxin RNase; activation, % at 20 µM; FAM/BHQ RNA-DNA oligo cleavage fluorescence, 5 h; 0.32% of 350,000 active; AID 504720; in the data active means activation above about 50%
Anthrax LF prot – anthrax lethal factor protease inhibition; multiplex microsphere protease cleavage assay, LF; inhibition, % at 10 µM; AID 588501; 0.12% of 360,000 active
Target sequence (P15917 whole entry, looked up): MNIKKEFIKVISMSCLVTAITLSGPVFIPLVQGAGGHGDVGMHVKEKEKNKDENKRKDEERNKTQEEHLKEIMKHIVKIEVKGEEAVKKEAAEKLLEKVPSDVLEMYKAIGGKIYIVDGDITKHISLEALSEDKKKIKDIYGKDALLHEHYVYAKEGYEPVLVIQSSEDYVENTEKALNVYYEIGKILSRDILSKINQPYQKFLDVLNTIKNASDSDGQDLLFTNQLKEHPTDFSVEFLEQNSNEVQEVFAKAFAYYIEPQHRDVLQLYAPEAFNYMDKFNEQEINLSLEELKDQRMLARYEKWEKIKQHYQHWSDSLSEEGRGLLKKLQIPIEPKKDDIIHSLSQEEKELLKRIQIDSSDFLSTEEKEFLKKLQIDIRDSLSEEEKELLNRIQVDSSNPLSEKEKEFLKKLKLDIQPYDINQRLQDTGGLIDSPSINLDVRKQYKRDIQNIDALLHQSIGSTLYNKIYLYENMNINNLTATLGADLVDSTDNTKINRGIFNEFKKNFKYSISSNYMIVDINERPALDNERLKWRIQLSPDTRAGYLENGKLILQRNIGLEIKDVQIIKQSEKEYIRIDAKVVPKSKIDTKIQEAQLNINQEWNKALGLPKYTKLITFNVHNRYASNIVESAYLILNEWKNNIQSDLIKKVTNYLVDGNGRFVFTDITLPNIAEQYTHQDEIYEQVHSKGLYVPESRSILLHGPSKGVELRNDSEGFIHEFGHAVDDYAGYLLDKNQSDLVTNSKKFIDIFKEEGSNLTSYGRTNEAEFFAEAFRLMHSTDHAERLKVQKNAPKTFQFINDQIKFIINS
Bead autofluor – flagged as autofluorescent in microsphere protease counterscreen; 3.1% of 360,000 active; AID 624483; fluorescence intensity (no concentration beside the values); compound autofluorescence counterscreen, microsphere flow cytometry; stronger effect = higher value; in the data active means fluorescence intensity above about 16000; inconclusive means no clear call, values can overlap the other calls
Each line names hits and unclear results; the compound was inactive in the other large screens. The list is not random: actives were taken first. Their share in the collection is about 4.3%. Unless noted, no stated cut-off is given here; in the data, active means inhibition above about 30%; inconclusive means no clear call, values can overlap the other calls; inactive means below that.

CCOc1ccc2c(c1)c1nnc(SCC(=O)N3CCC(C)CC3)nc1n2C	none
COC(=O)c1sccc1-c1ccc(C(=O)Nc2cccnc2)o1	Bead autofluor 21993
COc1c(F)c(F)c(C(=O)Nc2ccc(N3CCN(C(C)=O)CC3)c(Cl)c2)c(F)c1F	BoNT-A LC inh2 inconclusive, Bead autofluor 17323
Cn1ccnc1SCC(=O)Nc1cccc2ccccc12	Bead autofluor 19695
Cn1c2ccc(F)cc2c2ncn(CCCN(CCO)CCO)c(=O)c21	Bead autofluor 21356
Cc1ccc(S(=O)(=O)c2c(N)n(NC(=O)c3ccccc3C)c3nc4ccccc4nc23)cc1	Bead autofluor 22674
FC(F)(F)c1ccc(/C=N/N2CCN(Cc3cccc4ccccc34)CC2)cc1	Bead autofluor 17471
O=C(Cc1ccccc1F)N1CCN(S(=O)(=O)c2ccc(Cl)cc2)CC1	none
COc1ccc(OC)c(N2C(=O)NC(=O)C3(Cc4cc(C)ccc4N(C)C3)C2=O)c1 (stereo unspecified)	Bead autofluor 16331
CCN(CC)S(=O)(=O)c1cc(NC(=O)COC(=O)CCc2nc3ccccc3s2)ccc1C	BoNT-A LC inh2 inconclusive, Bead autofluor 22825
O=C(N/N=C/c1ccc(Cl)cc1Cl)c1cccc(F)c1	Bead autofluor 22364
O=C1N[C@H]2CC=C[C@H]2Nc2ccccc21	none
COc1ccc([C@H]2C[C@H](n3cc(COC(=O)c4ccccc4)nn3)[C@@H](O)CN2Cc2cccs2)cc1	none (no result: PfHsp40 yeast)
CN(C)CC(=O)c1ccc(-c2ccccc2)cc1	Bead autofluor 20222
COc1ccc(SC[C@H](Cc2ccccc2)N2CC[C@@H](C(C)(C)C)CCC2=O)cc1	none
CCCCN(CCCC)CCCNC(=O)CC1Oc2ccc(C)cc2NC1=O (stereo unspecified)	Bead autofluor 23832
CCc1nc2ccc(C(=O)NCCN3CCOCC3)cn2c1N(CC)CCOC	none (no result: PfHsp40 yeast, MazEF act)
Cc1cccn2c(=O)c3cc(C#N)c(=O)n(-c4c(C)n(C)n(-c5ccccc5)c4=O)c3nc12	none
CC(=O)c1cc(C#N)c(SCC(=O)O)nc1C	Bead autofluor inconclusive
O=c1oc2c(O)c(O)cc3c(=O)oc4c(O)c(O)cc1c4c23	PfHsp40 yeast 152
CS(=O)(=O)Nc1ccc(OCc2ccccc2)cc1	Bead autofluor 24301
O=C(NC1CCCCC1)n1c(=O)oc2ccc(Cl)cc21	Bead autofluor 23566
CCCCN(C)CCCNC(=O)C1(O)c2ccccc2NC(=O)N1c1ccc(Cl)cc1 (stereo unspecified)	none
FC(F)(F)c1cc(NC2CCCCC2)ccn1	none
Cc1cc(NC(=O)CSc2n[nH]c(-c3ccc(Cl)cc3Cl)n2)no1	none
CC1=C(C(=O)Nc2ccccc2)C(c2ccco2)NC(=S)N1 (stereo unspecified)	Bead autofluor 24277
CCN(c1cccc(C)c1)S(=O)(=O)c1ccc2[nH]c(=O)c(=O)[nH]c2c1	Bead autofluor 21312
COc1cc(OC)cc(C(=O)Nc2ccc(C(=O)NCC3CCCO3)cc2)c1 (stereo unspecified)	BoNT-F LC inh inconclusive
O=C(CSc1nnc(-c2ccc(Br)cc2)o1)Nc1cccc(C(=O)O)c1	none
CC1=NN(c2nc(C)cc(C)n2)C(=O)C1CCC(C)C (stereo unspecified)	none
CCOC(=O)c1ccc(COC(=O)c2ccc3c(c2)-c2ccccc2C3=O)cc1	none
Cc1cc(C(=O)N2CCCC(CO)(Cc3ccc(F)cc3)C2)c(C)o1 (stereo unspecified)	none
CC(=O)c1cccc(-c2ccnc3c2CC(C(=O)Nc2ccccc2)O3)c1 (stereo unspecified)	none (no result: PfHsp40 yeast, MazEF act)
FC(F)(F)c1cccc(N2CCN(C(=S)NC3CCCCC3)CC2)c1	PfHsp40 yeast 36.6
C=C(C)COc1ccc(-c2[nH]ncc2-c2ccc(Br)cc2)c(O)c1	PfHsp40 yeast 308.9
Cc1nc(SCc2nc3ccc(Br)cc3[nH]2)c2oc3ccccc3c2n1	none
COc1ccc(NC(=O)N2CC(C)OC(C)C2)cc1OC (stereo unspecified)	Bead autofluor 24184
CCOC(=O)C1=C(CC)OC(N)=C(C#N)C1c1ccsc1 (stereo unspecified)	none
O=C(N/C(=C/c1ccc(F)cc1)C(=O)N1CCOCC1)c1ccccc1	BoNT-F LC inh inconclusive, BoNT-A LC inh2 inconclusive, Anthrax LF prot inconclusive, Bead autofluor 30895
